An excerpt weighted towards active compounds, which were near 5.2% of everything screened.
esBAF inh: inhibitors of esBAF chromatin remodeling in mouse ES cells. Bmi1-luciferase knock-in reporter, 24 h; 100% = twice the neutral-well signal. reporter increase, % at 12.5 µM. 350,000 compounds, 2% hits; in the data active = activation above about 40%;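 also: 0% = median of the plate's neutral control wells and 100% = double that signal; a rise in the Bmi1 reporter signal indicates esBAF inhibition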
SMARCA2 act: increases SMARCA2 function in MMTV reporter cells; MG213 cells, MMTV-luciferase reporter, dexamethasone, overnight; activation, % at 9.1 µM; 370,000 compounds, 1% hits; AID 652017; in the data active = activation above about 7.8%;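 also: 0% = vehicle wells and 100% = reference activator wells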
NR3A LBD binder: modulates the human NR3A ligand-binding domain | Tm shift relative to glycine control, % at 25 µM | NR3A LBD differential scanning fluorimetry, Tm shift; 0% = protein alone, 100% = glycine-bound protein | 340,000 compounds, 2.5% hits;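 active = melting temperature shift of at least 10% of the positive control shift, at one fixed dose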
Vif imaging: HIV Vif inhibition; HEK293T cells, Vif self-association by quenched fluorescence, imaging, 24 h; inhibition, % at 7.49 µM; AID 602346; 340,000 compounds, 0.35% hits; in the data active = inhibition above about 50%, passing the limit was not always enough
NadD block: inhibitors of Staphylococcus aureus NadD; purified NadD enzyme, colorimetric absorbance read-out; inhibition, % at 20 µM; 360,000 compounds, 0.78% hits; in the data active = inhibition above about 26%
SKN-1 block: C. elegans SKN-1 inhibition; inhibition, % at 21.8 µM; 360,000 compounds, 0.49% hits; C. elegans VP596 Pgst-4::GFP/RFP ratio, acrylamide-induced, 24 h;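 active = interference check ratio from 0.5 to 1.5 plus GFP to RFP signal ratio inhibition reaching or exceeding a fixed threshold, cut at about 30% in these data, passing the limit was not always enough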
NadD conf: confirmation of Staphylococcus aureus NadD inhibitors | shares compounds with NadD block | purified S. aureus NadD, colorimetric enzyme assay | inhibition, % at 20 µM | 2,000 compounds, 13% hits | AID 624309; in the data active = inhibition mostly above about 42%, no sharp cut-off; inactive = mostly below about 42%
* marks the source's active call; other numbers are inactive results; u = inconclusive; x = no result given.

SMILES | esBAF inh | SMARCA2 act | NR3A LBD binder | Vif imaging | NadD block | SKN-1 block | NadD conf
COc1ccc2oc(C(=O)Nc3ccccn3)c(C)c2c1 | -49 | 5 | 0 | -2 | -5 | 14 | x
O=c1[nH]c(CN2CCc3ccccc32)nc2scc(-c3cccs3)c12 | 3 | -4 | -2 | 0 | 42* | 16 | 14
CC1=CC(C)(C)N(C(=O)CN2C(=O)CCC2=O)c2ccc(C)cc21 | x | -4 | -2 | 6 | -5 | -6 | x
CCOC(=O)Cn1c(=O)sc2ccccc21 | 1 | -1 | 1 | 9 | -5 | 7 | x
CCCC#Cc1cnc2c(c1)C(=O)N([C@@H](C)CO)C[C@@H](C)[C@H](CN(C)C(=O)NC1CCCC1)O2 | 3 | x | x | x | x | x | x
Cc1cc(C(=O)O)ccc1-c1ccc(/C=C2\SC(=O)N(CC(=O)Nc3ccc4c(c3)OCO4)C2=O)o1 | 1 | 0 | x | 6 | 48* | 8 | 9
CC(C)NC(=O)Cn1c(SCC(=O)N2c3ccccc3CC2C)nc2ccccc21 (stereo unspecified) | x | 3 | 1 | 1 | -5 | -14 | x
O=C(C[C@H]1CC[C@H]2[C@@H](COC[C@H](O)CN2S(=O)(=O)c2ccc(F)cc2)O1)NCC1CCCCC1 | 11 | x | x | x | x | x | x
COc1ccc(NC(=O)Nc2ccc3c(c2)C(=O)N([C@H](C)CO)C[C@@H](C)[C@H](CN(C)S(=O)(=O)c2ccc(F)cc2)OCCCC[C@H](C)O3)cc1 | -3 | x | x | x | x | x | x
CCOc1ccccc1NC(=O)N1CCCC1C(=O)Nc1nnc(CC)s1 (stereo unspecified) | -6 | -4 | 0 | -16 | -1 | -17 | x
COc1ccccc1NS(=O)(=O)c1cc(NC(=O)Nc2cccc(C)c2)ccc1N1CCCCC1 | x | 4 | 24* | x | 30* | 14 | 47
COc1ccc(Oc2c(OC)cc(NCc3ccc(CN)cc3)c3ncccc23)cc1 | 4 | -6 | x | x | 70* | 21 | 66*
O=C(Nc1nccs1)c1cccc(N2C(=O)c3cccc4c([N+](=O)[O-])ccc(c34)C2=O)c1 | -16 | 1 | -1 | 4 | 38* | 24 | 10
Cc1ccc(NC(=O)N(Cc2ccc3c(c2)OCO3)Cc2cc3cc4c(cc3[nH]c2=O)OCCO4)cc1 | 4 | -5 | -19 | x | 34* | 17 | 9
Fc1ccc(/C=N/Nc2ccccn2)cc1 | x | 4 | 0 | -2 | -3 | 8 | x
Cc1cc2ccccc2n1CCNC(=O)C1CCCCC1 | 27 | 3 | -2 | 0 | 1 | 59 | x
O=C(CSC(=S)N1CCOCC1)Nc1nc(-c2ccccc2)c(-c2ccccc2)o1 | x | -2 | -7 | -2 | 15 | -1 | x
COc1cccc(-c2ccc3c(c2)O[C@@H](CN(C)Cc2ccncc2)[C@@H](C)CN([C@H](C)CO)S3(=O)=O)c1 | 2 | x | x | x | x | x | x
Cc1cc2nc(-c3ccc(F)cc3)c(Cc3cccc(Cl)c3)n2c(C)c1Br | x | -4 | x | x | 69* | 12 | 29
CCCNC(=O)N1[C@H](CO)[C@H](c2ccc(C3=CCCC3)cc2)[C@@H]1CNC(C)=O | 1 | x | x | x | x | x | x
COc1cc(NC(=O)COc2ccc(-n3cnnn3)cc2)c(OC)cc1Cl | 8 | 3 | 0 | 6 | -4 | -4 | x
Cc1ccc(-c2n[nH]c(=S)n2/N=C/C=C/c2ccccc2[N+](=O)[O-])cc1 | -1 | -2 | 1 | x | 35* | -2 | 20
CCc1nnc(NC(=O)CSc2nc(-c3ccccc3)cc(-c3ccc(F)cc3)c2C#N)s1 | -13 | -1 | -1 | -9 | 44* | -10 | 4
Cc1ccc(-c2nsc3c(N4CCC(C(N)=O)CC4)ncnc23)cc1 | -49 | 5 | -2 | 3 | 31* | 2 | 6
COCC(=O)N1C[C@@H](C)[C@@H](OC)CN(C)C(=O)c2cc(NC(=O)Nc3cccc(F)c3)ccc2OC[C@@H]1C | 0 | x | x | x | x | x | x
SMILES | esBAF inh | SMARCA2 act | NR3A LBD binder | Vif imaging | NadD block | SKN-1 block | NadD conf
c1ccc2cc(-c3cc4ccccn4c3)ccc2c1 | 22 | 3 | -4 | 1 | 35* | 11 | 16
C[C@@H]1CCCCO[C@H](CN(C)Cc2ccc(C(=O)O)cc2)[C@@H](C)CN([C@@H](C)CO)C(=O)c2cc(NC(=O)C3CCCCC3)ccc2O1 | 2 | x | x | x | x | x | x
O=C1C2C(c3cccc(/C=C/c4ccccc4)c3)CC=CC2C(c2ccc3ccccc3c2)N1Cc1ccccc1 (stereo unspecified) | u | 1 | 3 | 1 | 32* | 28 | 8
Cc1ccc(NC(=O)c2ccc(NC3=NC4CS(=O)(=O)CC4S3)cc2)cc1 (stereo unspecified) | -7 | -2 | 1 | 1 | -1 | 8 | x
Cc1c(Cl)cccc1Nc1n[nH]c(=S)s1 | x | 4 | -18 | 3 | 32* | 20 | 31
Cc1ccc(OCC(=O)Nc2nnc(S(=O)(=O)N3CCCCC3)s2)cc1 | 8 | 0 | -6 | -2 | 49* | -2 | 18
C[C@@H]1CN([C@H](C)CO)C(=O)c2cc(NC(=O)C3CCCCC3)ccc2O[C@@H](C)CCCCO[C@H]1CN(C)Cc1ccc(C(F)(F)F)cc1 | 3 | x | x | x | x | x | x
O=C(CCCCCCC(=O)c1ccccc1)c1ccccc1 | x | 2 | 6 | 5 | -3 | -4 | x
CC1=Nc2nc(N3CCCCC3)c(C#N)c3c4c(nc(c23)N1)N(c1ccc(C(C)C)cc1)C(=O)C4 | x | -3 | 0 | -1 | 63* | 12 | 12
COc1cccc(-c2c(C(=O)N/N=C(\C)c3ccc(Cl)s3)nnn2-c2nonc2N)c1 | -9 | 0 | 11* | 7 | 32* | 14 | 15
COc1ccccc1NS(=O)(=O)c1cccc(-n2c(O)c(C=Nc3ccccc3C(=O)O)c3ccccc3c2=O)c1 | x | -1 | 2 | -12 | 31* | 7 | 54*
CCCc1cn(CC[C@@H]2CC[C@@H](NC(=O)Nc3ccc4c(c3)OCO4)[C@@H](CO)O2)nn1 | -1 | x | x | x | x | x | x
O=C([C@H]1[C@H](CO)[C@H]2Cn3c(cccc3=O)[C@H]2N1Cc1ccncc1)N1CCCCC1 | -4 | x | x | x | x | x | x
Cc1ccc2nc3c(cc2c1)CN(Cc1ccco1)C(=NCC1CCCO1)S3 (stereo unspecified) | -25 | 0 | 4 | -1 | 45* | 7 | 10
